Shown are actives, neighbours in structure and some others; about 19% of the full set was active somewhere.
DT40 TDP1 no CPT: qHTS for Inhibitors of human tyrosyl-DNA phosphodiesterase 1 (TDP1): qHTS in cells in absence of CPT | 420,000 tested, 15% active | DT40 Tdp1-/- hTDP1 cells, no CPT, ATP luminescence, 48 h | Potency, µM (highest dose often 46.2 µM), for inactives: top-dose activity change, negative = growth inhibition, actives largely listed as inhibitors; further: nearly all actives have a fitted effect of over 55% in size
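Growth kinetics read by CellTiter-Glo luminescence after ≥48 hr at 37 °C. Cells: DT40 Tdp1-/- stably carrying human TDP1, 400 per well, compound exposure in the absence of CPT (DMSO vehicle).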
TDP1 cell CPT: growth inhibition of DT40 Tdp1-/-;hTDP1 cells with camptothecin (screen for TDP1 inhibitors) | chicken DT40 Tdp1-/-;hTDP1 cells + 20 nM CPT, ATP luminescence, 48 h | Potency, µM (highest dose often 46.2 µM), without a hit: at the top dose activity change, negative = growth inhibition, usual class: inhibitors | 420,000 tested, 12% active | AID 686979; further: nearly all actives have a fitted effect of over 55% in size
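Cell growth measured by CellTiter-Glo luminescence after a minimum 48 h, 37 C compound exposure with 20 nM CPT in Tdp1-knockout DT40 cells stably expressing hTDP1, seeded 400/well; qHTS titration format.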
HT1080NT lethal: kills 2HG-producing HT-1080-NT fibrosarcoma cells; Potency, µM (series often up to 46.1 µM), for inactives: top-dose activity, negative = less viability, hits mostly cytotoxic; 360,000 tested, 1.6% active; AID 686970; HT-1080-NT fibrosarcoma viability, CellTiter-Glo ATP luminescence, 48 h;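 further: NT is the 2HG producing partner of a matched IDH1 knockdown line; 0% = DMSO-treated cells and -100% = media-only wells without cells; nearly all actives have a fitted effect of over 55% in size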
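Fibrosarcoma NT cells, 750 per well in 5% FBS RPMI, were exposed to compound for 48 hours. Viability: CellTiter-Glo luminescence.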
KB-3-1 cytotox: KB-3-1 parental cell cytotoxicity; KB-3-1 viability, CellTiter-Glo ATP luminescence, 72 h; Potency, µM (doses to about 46.1 µM), usual class: cytotoxic; 400,000 tested, 1.4% active; further: nearly all actives have a fitted effect of over 60% in size
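Cytotoxicity measured as CellTiter-Glo luminescence after 72 h at 37 C. Compound titrations were pinned onto drug-naive KB-3-1 parental adenocarcinoma cells grown in DMEM with 10% FBS, and normalized data fitted to concentration-response curves.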
KB-V1 cytotox: kills drug-selected multidrug resistant KB-V1 cells | KB-V1 MDR cells viability, CellTiter-Glo, 72 h | Potency, µM (titrated, usually from 46.1 µM), actives largely listed as cytotoxic | 400,000 tested, 3.4% active; further: nearly all actives have a fitted effect of over 60% in size
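qHTS viability screen in drug-selected KB-V1 MDR cells: 72 h compound treatment at 37 degrees C, ATP luminescence end point.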
HT1080 IDH1KD tx: kills HT-1080 cells with IDH1 knockdown | 360,000 tested, 2% active | HT-1080 IDH1 knockdown viability, ATP luminescence, 48 h | Potency, µM (doses to about 46.1 µM), without a hit: at the top dose activity, negative = toxicity, most hits filed as cytotoxic;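 further: 0% = DMSO wells and -100% = cell-free medium wells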
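Cytotoxicity counter-line: IDH1KD HT-1080, 48 h, CellTiter-Glo. Curves classed by r2, magnitude and activity.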
* hit, by the source's call; i = inactive; ? = inconclusive; / = not tested or not shown. The call rests on the fitted dose curve; in most records, active means well fitted curve in the direction sought with a large enough effect; inconclusive means small, poorly fitted or top-dose-only effect, or another doubt; inactive means no such curve, though single readings can be large; an effect the other way counts as inactive or inconclusive. Unless noted, on the % scale 0 is the no-effect control and ±100 the full control effect; potency means the concentration at half of the fitted maximal effect.

SMILES | DT40 TDP1 no CPT | TDP1 cell CPT | HT1080NT lethal | KB-3-1 cytotox | KB-V1 cytotox | HT1080 IDH1KD tx
CCOc1ccc(N(CC(=O)NN=C2CCN(C)CC2)S(=O)(=O)c2ccc(Br)cc2)cc1 | -21% | ? | -1% | i | i | -11%
N#Cc1c(NC(=O)c2cc3nc(-c4ccc(Br)cc4)cc(C(F)(F)F)n3n2)sc2c1CCCC2 | -6% | 4% | / | / | / | /
Cc1ccc(C2c3[nH]c4ccccc4c3CCN2C(=O)CCC2CCCC2)cc1 (configuration not stated) | ? | 16µM* | / | / | / | /
CCOC(=O)C1CCCN(S(=O)(=O)c2ccc3[nH]c(=O)ccc3c2)C1 (configuration not stated) | -52% | -26% | / | i | i | /
COc1ccc(-n2c(-c3ccc(C)cc3)cc3c2CC(C)(C)CC3=O)cc1Cl | 5% | -16% | / | i | i | /
Cc1cccn2c(=O)c(C(=O)NCCCN3CCCCC3C)c(O)nc12 (configuration not stated) | 9% | 6% | 4% | i | i | 7%
Cc1cccc(C)c1NC(=O)c1csc([C@@H]2O[C@H](CO)[C@H](O)[C@H](O)[C@H]2O)n1 | -2% | 0% | 22% | i | i | 1%
COc1cccc(Nc2nc(C(N)C(C)C)cs2)n1 (configuration not stated) | 23µM* | 16µM* | ? | ? | i | -13%
Cc1ccc(NC(=O)C2c3ccccc3-c3ccccc32)cc1 | ? | 6.5µM* | -5% | i | i | -5%
O=C(NCc1ccc(F)cc1)C1CCN(C(=O)c2cnn(-c3ccccc3)c2-n2cccc2)CC1 | ? | ? | / | i | i | /
CCOc1cc(N2CCOCC2)c(OCC)cc1NC(=S)NCCCOC | -7% | -2% | 24% | i | i | 24%
COc1ccc(N2C(=O)C3C(C2=O)C(C(=O)c2ccc(Cl)cc2)N2CCCC32)cc1 (configuration not stated) | ? | ? | 13µM* | i | i | 18µM*
CC1C(=O)N(Cc2cn(Cc3ccco3)nn2)CCS(=O)(=O)N1Cc1ccc(-c2cccnc2)cc1 (configuration not stated) | ? | ? | 5% | i | i | 21%
CCOC(=O)N1CCN(C(=O)c2ccc3c(c2)N(Cc2ccccc2F)C(=O)c2ccccc2S3(=O)=O)CC1 | ? | -26% | / | i | i | /
Cn1c2ccccc2c2ncn(CCCN3CCOCC3)c(=O)c21 | -15% | -3% | -20% | i | i | -7%
CC(C)C(N)C(=O)O (configuration not stated) | -5% | -1% | / | / | / | /
CC(=O)O[C@H]1[C@@H](O)[C@H](O)[C@H](Oc2c(O)c(C)c3c4c2[C@@H](C)CC[C@@H]4[C@@H](C)C[C@H]3C=C(C)C)O[C@H]1C | 18µM* | ? | ? | ? | 26µM* | ?
CC(Sc1ncnc2ccccc12)C(=O)Nc1ccc2c(c1)OCCO2 (configuration not stated) | 13µM* | 15µM* | -20% | i | ? | -30%
CCn1cc(C(=O)NCc2ccco2)c(=O)c2cc(F)c(N3CCN(C(=O)c4ccco4)CC3)cc21 | ? | 21µM* | -12% | i | i | -17%
COc1ccc(-c2cc(=O)oc3c(C)c(O)c(CN(C)C)cc23)cc1 | -30% | ? | -10% | i | 2.3µM* | -9%
CN(C)c1cccc(NC(=O)C2Cc3c(-c4ccccc4Oc4ccccc4)ccnc3O2)c1 (configuration not stated) | ? | ? | -12% | ? | ? | ?
Cc1ccc2oc3ccccc3c(=O)c2c1 | 1% | 3% | 24% | i | i | 14%
COc1cccc(-c2cc3nc(C)c(C)c(N4CCN(C(=O)c5ccoc5)CC4)n3n2)c1 | 8.2µM* | 13µM* | 0% | i | i | 9%
O=C(c1ccc([N+](=O)[O-])cc1Cl)N1CCN(Cc2ccccc2)CC1 | -21% | ? | -1% | i | ? | 1%
Cc1cc(C=C2C(=O)c3ccccc3C2=O)c(C)n1C | ? | -18% | 8% | i | i | 0%
SMILES | DT40 TDP1 no CPT | TDP1 cell CPT | HT1080NT lethal | KB-3-1 cytotox | KB-V1 cytotox | HT1080 IDH1KD tx
CCOc1ccccc1/C=C/c1onc(C)c1S(=O)(=O)N1CCC(C(=O)N2CCCCC2)CC1 | 21µM* | 16µM* | / | i | i | /
Fc1ccccc1CNCc1ccc2c(c1)OCO2 | -21% | -15% | -4% | i | i | 4%
Cc1cc(C)cc(N2C(=O)CSC23C(=O)N(Cc2c(F)cccc2Cl)c2ccccc23)c1 (configuration not stated) | 16µM* | 16µM* | / | ? | ? | /
Cc1ccc(CNC(=O)C2CCN(S(=O)(=O)Cc3ccccc3)CC2)cc1 | -7% | -5% | / | i | i | /
COCCCN1C(=O)c2[nH]nc(-c3ccccc3O)c2C1c1ccc(OC)cc1 (configuration not stated) | 29µM* | 16µM* | / | / | / | /
O=C(Sc1ccc(Cl)cc1)c1ccccn1 | 16µM* | 16µM* | ? | i | i | 23µM*
CC(C)(C)S(=O)(=O)N1Cc2ccc(CO)cc2[C@@H]1CCO | -3% | -5% | 13% | i | i | 6%
CCOc1ccccc1Nc1nnc(SCC(=O)Nc2cccc(S(=O)(=O)NC3=NCCCCC3)c2)s1 | 18µM* | 23µM* | -3% | i | i | -9%
CNC(=O)c1ccc(-c2sc3nc(N4CCOCC4)c4c(c3c2N)CCCC4)o1 | 15µM* | 21µM* | 2% | ? | ? | -13%
COc1cc(OC)cc(-c2nnc(SCC(=O)N3CCCc4ccccc43)o2)c1 | 21µM* | ? | -4% | i | i | -2%
COc1ccc(S(=O)(=O)NNC(=O)C2Cc3c(ccc4ccccc34)O2)cc1 (configuration not stated) | 21µM* | 16µM* | -11% | ? | i | -19%
Cc1ccc(NC(=O)CN2C=NS(=O)(=O)c3ccccc32)cc1 | -14% | -26% | / | i | i | /
COc1ccc(C#Cc2ccc(C3=CC(=O)CC(C)(C)C3=O)cc2)cc1 | 16µM* | ? | -10% | i | i | 1%

Screens deposited in PubChem BioAssay by National Center for Advancing Translational Sciences (NCATS).
